The campaign covered roughly 5,500 compounds. About 2,000 (36%) were called active. Roughly 18% stayed inconclusive and do not appear here. No stated cut-off is given here; in the data, active means normalized growth mostly below about 0.91 (no sharp cut-off); inconclusive means no clear call, values can overlap the other calls; inactive means mostly above about 0.92. The list shows a part of the results.
Assay: chemical genetic growth profiling, strain panel (AID 1159580);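 further: tested at 20 µM; growth read once vehicle control cultures reached saturation at 30 °C; 1 = growth at the plate median or of vehicle wells; lower values mean less growth of the strain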
Conditions: growth OD

Measured: normalized growth

CO[C@H]1[C@H](O)[C@H](O[C@H]2CC[C@]3(C)C4CC[C@]5(C)C(C6=CC(=O)OC6)CC[C@]5(O)C4CC[C@@H]3C2)O[C@@H](C)[C@@H]1O (some centres undefined)
inactive: S. cerevisiae deletion strains, locus YJR043C, strain POL32, hits give low values 1.02 | S. cerevisiae deletion strains, locus YJR075W, strain HOC1, hits give low values 1.02 | S. cerevisiae deletion strains, locus YKL009W, strain mrt4, hits give low values 0.996 | S. cerevisiae deletion strains, locus YKL068W, hits give low values 1 | S. cerevisiae deletion strains, locus YKL085W, strain MDH1 (second series), hits give low values 1.01 | S. cerevisiae deletion strains, locus YKL085W, strain MDH1, hits give low values 1.01 | S. cerevisiae deletion strains, locus YKL160W, strain elf1, hits give low values 0.989 | S. cerevisiae deletion strains, locus YKL190W, strain CNB1, hits give low values 1.01 | S. cerevisiae deletion strains, locus YKR001C, strain vps1, hits give low values 0.992 | S. cerevisiae deletion strains, locus YKR026C, strain gcn3, hits give low values 0.995 | S. cerevisiae deletion strains, locus YKR091W, strain srl3, hits give low values 0.995 | S. cerevisiae deletion strains, locus YLL001W, strain dnm1, hits give low values 0.999 | S. cerevisiae deletion strains, locus YLL026W, hits give low values 1 | S. cerevisiae deletion strains, locus YLL041C, strain sdh2, hits give low values 1.01 | S. cerevisiae deletion strains, locus YLR027C, strain aat2, hits give low values 0.999 | S. cerevisiae deletion strains, locus YLR039C, strain RIC1, hits give low values 1.02 | S. cerevisiae deletion strains, locus YLR058C, strain SHM2, hits give low values 1.02 | S. cerevisiae deletion strains, locus YLR102C, strain apc9, hits give low values 1 | S. cerevisiae deletion strains, locus YLR221C, strain rsa3, hits give low values 1.01 | S. cerevisiae deletion strains, locus YLR258W, strain gsy2, hits give low values 1 | S. cerevisiae deletion strains, locus YLR262C, strain YPT6 (second series), hits give low values 1.01 | S. cerevisiae deletion strains, locus YLR262C, strain YPT6, hits give low values 1.01 | S. cerevisiae deletion strains, locus YLR268W, strain sec22, hits give low values 1.02 | S. cerevisiae deletion strains, locus YLR320W, strain mms22, hits give low values 1.01 | S. cerevisiae deletion strains, locus YLR330W, strain CHS5, hits give low values 1.02 | S. cerevisiae deletion strains, locus YLR342W, strain FKS1 (second series), hits give low values 1.06 | S. cerevisiae deletion strains, locus YLR342W, strain FKS1, hits give low values 1 | S. cerevisiae deletion strains, locus YLR357W, strain rsc2, hits give low values 0.992 | S. cerevisiae deletion strains, locus YLR370C, strain arc18, hits give low values 1 | S. cerevisiae deletion strains, locus YLR371W, strain rom2, hits give low values 1.02 | S. cerevisiae deletion strains, locus YLR384C, strain iki3, hits give low values 0.991 | S. cerevisiae deletion strains, locus YLR418C, strain cdc73, hits give low values 1.03 | S. cerevisiae deletion strains, locus YML016C, strain PPZ1, hits give low values 1.01 | S. cerevisiae deletion strains, locus YML032C, strain rad52, hits give low values 1 | S. cerevisiae deletion strains, locus YML120C, strain ndi1, hits give low values 1.03 | S. cerevisiae deletion strains, locus YML124C, strain tub3, hits give low values 1.01 | S. cerevisiae deletion strains, locus YMR058W, strain fet3, hits give low values 1.02 | S. cerevisiae deletion strains, locus YMR078C, strain ctf18, hits give low values 1.01 | S. cerevisiae deletion strains, locus YMR125W, strain sto1, hits give low values 0.981 | S. cerevisiae deletion strains, locus YMR129W, hits give low values 1.01 | S. cerevisiae deletion strains, locus YMR205C, strain PFK2, hits give low values 1 | S. cerevisiae deletion strains, locus YMR223W, strain ubp8, hits give low values 0.994 | S. cerevisiae deletion strains, locus YMR231W, strain pep5, hits give low values 1 | S. cerevisiae deletion strains, locus YMR263W, strain SAP30, hits give low values 1.01 | S. cerevisiae deletion strains, locus YMR307W, strain GAS1, hits give low values 1.06 | S. cerevisiae deletion strains, locus YNL067W, strain RPL9B, hits give low values 1.02 | S. cerevisiae deletion strains, locus YNL071W, strain lat1, hits give low values 0.996 | S. cerevisiae deletion strains, locus YNL128W, strain TEP1, hits give low values 1.04 | S. cerevisiae deletion strains, locus YNL153C, strain GIM3, hits give low values 1.02 | S. cerevisiae deletion strains, locus YNL209W, strain ssb2, hits give low values 0.985 | S. cerevisiae deletion strains, locus YNL233W, strain BNI4, hits give low values 1.02 | S. cerevisiae deletion strains, locus YNL248C, strain rpa49, hits give low values 0.991 | S. cerevisiae deletion strains, locus YNL250W, strain rad50, hits give low values 1 | S. cerevisiae deletion strains, locus YNL271C, strain bni1, hits give low values 1.01 | S. cerevisiae deletion strains, locus YNL298W, strain CLA4, hits give low values 0.999 | S. cerevisiae deletion strains, locus YNL307C, strain MCK1, hits give low values 1.02 | S. cerevisiae deletion strains, locus YNL322C, strain KRE1 (second series), hits give low values 0.989 | S. cerevisiae deletion strains, locus YNL322C, strain KRE1, hits give low values 1.01 | S. cerevisiae deletion strains, locus YNR049C, strain mso1, hits give low values 1 | S. cerevisiae deletion strains, locus YNR052C, strain pop2, hits give low values 1 | S. cerevisiae deletion strains, locus YOL006C, strain TOP1, hits give low values 1.06 | S. cerevisiae deletion strains, locus YOL012C, strain htz1 1.19 | S. cerevisiae deletion strains, locus YOL147C, strain pex11, hits give low values 1.01 | S. cerevisiae deletion strains, locus YOR001W, strain rrp6, hits give low values 1.02 | S. cerevisiae deletion strains, locus YOR061W, strain CKA2, hits give low values 1.01 | S. cerevisiae deletion strains, locus YOR069W, strain VPS5, hits give low values 1.01 | S. cerevisiae deletion strains, locus YOR070C, strain gyp1, hits give low values 1.01 | S. cerevisiae deletion strains, locus YOR080W, strain dia2, hits give low values 1 | S. cerevisiae deletion strains, locus YOR083W, strain WHI5, hits give low values 0.955 | S. cerevisiae deletion strains, locus YOR106W, strain vam3, hits give low values 0.984 | S. cerevisiae deletion strains, locus YOR136W, strain idh2, hits give low values 1.01 | S. cerevisiae deletion strains, locus YOR144C, strain elg1, hits give low values 1.01 | S. cerevisiae deletion strains, locus YOR184W, strain ser1, hits give low values 1.01 | S. cerevisiae deletion strains, locus YOR265W, strain rbl2, hits give low values 1.01 | S. cerevisiae deletion strains, locus YOR270C, strain vph1, hits give low values 0.97 | S. cerevisiae deletion strains, locus YOR290C, strain snf2, hits give low values 1.01 | S. cerevisiae deletion strains, locus YOR316C, strain cot1, hits give low values 1 | S. cerevisiae deletion strains, locus YPL051W, strain arl3, hits give low values 0.994 | S. cerevisiae deletion strains, locus YPL055C, strain LGE1, hits give low values 1 | S. cerevisiae deletion strains, locus YPL078C, strain atp4, hits give low values 0.989 | S. cerevisiae deletion strains, locus YPL106C, strain sse1, hits give low values 0.959 | S. cerevisiae deletion strains, locus YPL240C, strain hsp82, hits give low values 0.998 | S. cerevisiae deletion strains, locus YPL241C, strain CIN2, hits give low values 1.01 | S. cerevisiae deletion strains, locus YPR119W, strain clb2, hits give low values 0.996 | S. cerevisiae deletion strains, locus YPR141C, strain kar3, hits give low values 1 | S. cerevisiae deletion strains, locus YPR163C, strain tif3, hits give low values 1.01 | S. cerevisiae deletion strains, locus YPR167C, strain met16, hits give low values 0.998 | S. cerevisiae deletion strains, strain wtn01, hits give low values 1 | S. cerevisiae strains, strain wild type, hits give low values 1.02

Source: PubChem BioAssay AID1159580 (chemical genetic matrix, 2015)
